# In PubChem BioAssay (Tox21):
# Records with an inconclusive call do not appear. Activity calls are given as the source filed them. Calls follow the shape of the dose curve; as a rule, active = well fitted activation curve with a large enough effect in the signal ratio in the repeat runs (not every such curve was filed as active); inconclusive = weak or mixed curves, or effect the other way; inactive = flat fitted curve, though single readings scatter; the % refers to the signal ratio.
# Target: Estrogen receptor beta (Homo sapiens) (UniProt Q92731)
# Test: qHTS assay to identify small molecule agonists of the estrogen receptor beta (ER-beta) signaling pathway (AID 1259377)
# Settings: ER-beta-UAS-bla HEK293T, beta-lactamase FRET ratio, 16 h; series mostly up to 92.4 µM; activation: at the top concentration
# Source text: U.S. Tox21 Program National Center for Advancing Translational Sciences [NCATS] NIH Chemical Genomics Center [NCGC] U.S. Environmental Protection Agency [EPA] National Institutes of Environmental Health Sciences [NIEHS] National Toxicology Program [NTP] U.S. Food and Drug Administration [FDA] Tox21 Assay Overview: Estrogen receptor (ER), a nuclear hormone receptor, plays an important role in development, metabolic homeostasis and reproduction. Two subtypes of ER, ER-alpha and ER-beta, have similar expression patterns with some uniqueness in both types. Endocrine disrupting chemicals (EDCs) and their interactions with steroid hormone receptors like ER causes disruption of normal endocrine function. To identify the compounds that activate ER signaling, an ER beta-UAS-bla GripTite cell line (Life technologies, Madison, WI, USA) containing a beta-lactamase reporter gene under the control of an Upstream Activator Sequence (UAS) was used to screen Tox21 10K compound library.
# Tox21 Assay Protocol Summary: ER-beta-UAS-bla HEK293T cells were dispensed at 2,000 cells/5 uL of assay medium containing 2% charcoal stripped FBS per well into black wall/clear-bottom 1536-well plates using a Multidrop Combi (ThermoFisher Scientific, Waltham, MA) dispenser. After the assay plates were incubated at a 37C and 5% CO2 for 6 hr, 23 nL of compounds dissolved in DMSO, positive controls or DMSO only was transferred to the assay plate by a Pintool station (Kalypsys, San Diego, CA). The plates were incubated at 37C and 5% CO2 for 16 hr. Then 1 uL of LiveBLAzerTM B/G FRET substrate was added using a BioRAPTR FRD (Flying Reagent Dispenser, Aurora Discovery, San Diego, CA). After the plates were incubated at room temperature for 2 hours, fluorescence intensity was measured by an Envision plate reader (PerkinElmer, Shelton, CT).
# % is scaled to controls: 0 for no effect and ±100 for the full control effect.
# Sequence of Estrogen receptor beta (Homo sapiens) (Q92731 whole entry, looked up): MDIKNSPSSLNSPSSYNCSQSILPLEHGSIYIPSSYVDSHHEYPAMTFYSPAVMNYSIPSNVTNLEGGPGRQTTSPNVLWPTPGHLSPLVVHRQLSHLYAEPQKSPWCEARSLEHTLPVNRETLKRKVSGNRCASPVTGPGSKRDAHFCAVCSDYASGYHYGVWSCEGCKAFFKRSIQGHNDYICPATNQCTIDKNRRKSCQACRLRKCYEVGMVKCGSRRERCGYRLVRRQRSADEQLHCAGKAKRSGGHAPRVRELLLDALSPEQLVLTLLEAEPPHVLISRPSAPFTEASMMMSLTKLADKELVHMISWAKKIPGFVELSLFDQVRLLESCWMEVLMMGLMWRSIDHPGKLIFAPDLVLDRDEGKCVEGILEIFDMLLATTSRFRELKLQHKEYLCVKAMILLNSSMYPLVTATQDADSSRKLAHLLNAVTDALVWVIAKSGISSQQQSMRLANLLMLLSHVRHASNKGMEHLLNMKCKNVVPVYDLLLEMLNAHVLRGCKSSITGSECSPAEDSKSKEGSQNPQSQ
row,SMILES,activation
1,O=[N+]([O-])c1ccc(O)c2ncccc12,-8.11% [at 42.5 µM] (inactive)
2,CCNc1nc(NC(C)(C)C)nc(OC)n1,-0.103% (inactive)
3,O=C1CCCCCCCCCCCCCC1,0.17% (inactive)
4,C=CC(C)(C)O,-1.76% (inactive)
5,NCc1ccco1,-2.55% (inactive)
6,CN1CCN(C)CC1,-1.78% (inactive)
7,CCc1c(C)cc(N)c(CC)c1N,-0.0309% (inactive)
8,CCSCC,-0.443% (inactive)
9,CCc1cccc(CC)c1,-3.06% (inactive)
10,Nc1ccc(F)c([N+](=O)[O-])c1,-2.67% (inactive)
11,CCN(CC)c1ccc(N=Nc2ccccc2)cc1,-5.75% (inactive)
12,Cc1ccc(C=O)cc1,7.02% [at 42.5 µM] (inactive)
13,CC(c1cc(C(C)(C)C)cc(C(C)(C)C)c1O)c1cc(C(C)(C)C)cc(C(C)(C)C)c1O,-1.37% (inactive)
14,CC(O)(c1ccc(Cl)cc1)c1ccc(Cl)cc1,-0.133% (inactive)
15,CC(C)(C)c1ccc(OC2CCCCC2O)cc1 (stereo not given),-3.98% (inactive)
16,CCCC(C)C=O (stereo not given),-0.279% (inactive)
17,O=C(Cl)c1ccc(Cl)cc1Cl,-0.124% (inactive)
18,SC1CCCCC1,4.19% (inactive)
19,c1ccc(-c2nc3ccccc3[nH]2)cc1,-1.49% (inactive)
20,CC(C)(C)C1=CC(=O)C(C(C)(C)C)=CC1=O,-5.2% [at 42.5 µM] (inactive)

row,SMILES,activation
1,O=[N+]([O-])c1ccc(CO)cc1,-1.12% (inactive)
2,CCOC(=O)[C@H](C)O,9.62% (inactive)
3,O=c1cc[nH]cc1,0.186% (inactive)
4,Nc1ccc(Oc2cccc(Oc3ccc(N)cc3)c2)cc1,-2.98% (inactive)
5,O=c1[nH]cccc1O,-3.98% (inactive)
6,CCCCNc1ccc(NCCCC)c2c1C(=O)c1ccccc1C2=O,-2.22% [at 19 µM] (inactive)
7,C=CC(=O)OCC(Br)CBr (stereo not given),0.0077% (inactive)
8,O[Si](c1ccccc1)(c1ccccc1)c1ccccc1,-0.997% (inactive)
9,O=C(O)CN(CCCN(CC(=O)O)CC(=O)O)CC(=O)O,-3.28% [at 19 µM] (inactive)
10,O=C(Nc1ccc([N+](=O)[O-])cc1)Nc1ccc([N+](=O)[O-])cc1 (tested in a mixture with another compound),0.0756% [at 42.5 µM] (inactive)
11,Cc1ccc2n[nH]nc2c1,-0.41% (inactive)
12,O=C1OCc2ccccc21,-0.831% (inactive)
13,COc1cc(OC)nc(NC(=O)NS(=O)(=O)Nc2ccccc2C(=O)N(C)C)n1,-3.31% (inactive)
14,CCCCCCCCCC[N+](C)(CCCCCCCCCC)CCC[Si](OC)(OC)OC,10.2% (inactive)
15,COc1cc2ncnc(Nc3cccc(Cl)c3)c2cc1OC,-5.03% [at 19 µM] (inactive)
16,c1ccc2cc3c4ccccc4c4ccccc4c3cc2c1,-0.935% (inactive)
17,CN(C/C=C/c1ccccc1)Cc1cccc2ccccc12,-2.61% [at 42.5 µM] (inactive)
18,Cc1ccc(Cl)c(N)c1Cl,-0.0958% (inactive)
19,Nc1c(Br)cc([N+](=O)[O-])cc1Br,-2.2% (inactive)
20,Cc1ccc2sc3cccc(C)c3c2c1,-0.131% (inactive)
